Shown is part of a subset that was picked to be rich in hits.
LmPK inhibitor – blocks Leishmania mexicana pyruvate kinase activity; Potency, µM (highest dose often 57.5 µM), most hits filed as inhibitors; purified LmPK, Kinase-Glo ATP luminescence, 1 h; hit rate 0.37% among 290,000; AID 1721; active means well fitted curve in the direction sought with a large enough effect; inconclusive means small, poorly fitted or top-dose-only effect, or another doubt; inactive means no such curve, though single readings can be large; an effect the other way counts as inactive or inconclusive
Target sequence (Q27686 whole entry, looked up): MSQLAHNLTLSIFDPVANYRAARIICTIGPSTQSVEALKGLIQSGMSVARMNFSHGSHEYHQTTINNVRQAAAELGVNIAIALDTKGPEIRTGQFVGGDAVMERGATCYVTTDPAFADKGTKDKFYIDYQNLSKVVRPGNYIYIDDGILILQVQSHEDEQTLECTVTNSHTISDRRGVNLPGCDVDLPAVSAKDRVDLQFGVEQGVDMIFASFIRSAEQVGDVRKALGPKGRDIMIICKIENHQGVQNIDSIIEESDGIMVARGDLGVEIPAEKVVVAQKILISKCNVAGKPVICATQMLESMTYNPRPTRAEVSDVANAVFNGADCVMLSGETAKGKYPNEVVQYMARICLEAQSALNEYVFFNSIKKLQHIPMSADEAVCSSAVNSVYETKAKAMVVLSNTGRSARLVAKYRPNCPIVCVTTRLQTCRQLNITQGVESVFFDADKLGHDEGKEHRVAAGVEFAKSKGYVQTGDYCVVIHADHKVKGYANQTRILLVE
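Purified LmPK (0.1 nM) converted ADP (0.1 mM) to ATP with PEP (0.5 mM) in imidazole buffer pH 7.2 with KCl and MgCl2, 1 h at room temperature. ATP was read by Kinase-Glo luminescence; data normalized to uninhibited and no-enzyme controls.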
SARS PLpro yeast-1 – SARS-CoV PLP inhibition in yeast | S. cerevisiae expressing SARS-CoV PLpro, growth rescue | Potency, µM (doses to about 32.9 µM), hits mostly activators | hit rate 0.19% among 330,000 | AID 485353; further: nearly all actives have a fitted effect of over 55% in size
NS1 function inh – blocks influenza NS1 protein function; AID 2326; Potency, µM (doses to about 46.1 µM); hit rate 0.4% among 270,000; further: actives are rising curves; nearly all actives have a fitted effect of over 50% in size
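A cell-based growth assay was used: compounds that relieve NS1-induced slow growth of budding yeast raise OD600. Assay medium was yeast nitrogen base with ammonium sulphate and -URA supplement, pH 6.0, with 2% galactose.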
Shiga inhibitor – inhibitors of Shiga toxin in Vero cells; Vero cells, Shiga toxin protein synthesis inhibition reporter; inhibition, % at 38.7 µM; hit rate 9.2% among 290,000; AID 2315; in the data active means inhibition mostly above about 28%, no sharp cut-off; inactive means mostly below about 43%
Cycloheximide cs – affects cycloheximide protein synthesis inhibition readout, counter-screen. cell reporter, cycloheximide protein synthesis inhibition counterscreen. max response, %. hit rate 12% among 300,000. AID 2314; in the data active means max response mostly above about 13%, no sharp cut-off; inactive means mostly below about 14%; further: read at 38.3 µM for the half of the compounds with a filed dose
Tb PYK inh – T. brucei pyruvate kinase inhibition | Q57TT1 | TbPYK enzyme, Kinase-Glo Plus ATP luminescence, 45 min | Potency, µM (series often up to 76.8 µM), actives largely listed as inhibitors | hit rate 0.12% among 410,000 | AID 624173; active means well fitted curve in the direction sought with a large enough effect; inconclusive means small, poorly fitted or top-dose-only effect, or another doubt; inactive means no such curve, though single readings can be large; an effect the other way counts as inactive or inconclusive; further: nearly all actives have a fitted effect of over 50% in size
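Enzyme and substrate buffer are dispensed first and compound is pin-transferred. ADP at 130 uM final then starts the reaction, which runs 45 min at room temperature. Detection reagent is added for 10 min before luminescence is imaged.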
Flu NS1 inh – validation of influenza NS1 protein function inhibitors. shares compounds with NS1 function inh. influenza NS1 function cell assay, 15-point titration. activity change, negative = inhibition, % at 32.9 µM. 1,400 tested, under 10 active. AID 492980
SARS PLpro yeast-2 – Validates SARS-CoV PLpro inhibitor hits in yeast; shares compounds with SARS PLpro yeast-1; calls only; yeast expressing SARS-CoV PLpro, growth phenotype rescue; hit rate 19% among 1,000; call rule not given here
Hits are given with their value; n = inactive; u = inconclusive; x = not tested or not shown; + = active, no number; [ ] = remark or other dose. Unless noted, the call rests on the fitted dose curve.

SMILES | LmPK inhibitor | SARS PLpro yeast-1 | NS1 function inh | Shiga inhibitor | Cycloheximide cs | Tb PYK inh | SARS PLpro yeast-2 | others
CCOc1cc(/C=C2\N=C(C)OC2=O)cc(Br)c1OCC(=O)OC | n | n | u | n | n | n | x | Flu NS1 inh=n
C/C(=N\NC(=O)CN1CCN(S(=O)(=O)c2ccc(C)cc2)CC1)c1cccnc1 | n | 3.16µM | n | n | n | n | n
CCOC(=O)c1c(NC(=O)CSc2nc3ccc(OC)cc3[nH]2)sc2c1CC(C)(C)NC2(C)C | x | n | x | x | x | n | x
CC(C)(C)NC(=O)Cn1nnnc1-c1nonc1N | n | n | u | n | n | n | x | Flu NS1 inh=n
O=C(CSc1nnc(-c2ccccc2)n1Cc1ccccc1)NNC(=O)c1ccccc1O | n | 5.01µM | n | n | n | n | n
O=c1[nH]c(NCCO)c(N=Cc2ccccc2)c(=O)[nH]1 | x | x | x | x | x | n | x
CC1CN(C(=O)/C=C/c2ccc3c(c2)OCO3)CC(C)O1 (stereo unspecified) | n | n | n | n | n | n | x
COc1cccc(-n2c(SCc3cc(=O)oc4cc(O)c(O)cc34)nc3ccccc3c2=O)c1 | n | 14.1µM | u | n | n | n | n | Flu NS1 inh=n
Nc1c(Cl)cc(-c2[nH]c3cc(C(=O)NCCO)ccc3c(=O)c2O)cc1Cl | n | u | n | n | n | n | +
CN(CC(=O)NC1CCCCC1)S(=O)(=O)c1ccc(Cl)cc1 | n | n | u | n | n | n | x | Flu NS1 inh=n
CC(=O)N(CCc1ccccc1C)Cc1cc2cc3c(cc2[nH]c1=O)OCO3 | n | 11µM | n | n | n | n | n
CCCCCN(C(=O)NC(=O)Nc1ccccc1C)S(=O)(=O)c1ccccc1 | n | u | n | n | n | n | n
O=C(Cn1c(NCCO)nc2ccccc21)NCCc1ccc(F)cc1 | n | u | 1µM | n | n | n | n | Flu NS1 inh=n
O=C(O)c1ccc(NCc2ccc3c(c2)OCO3)cc1 | n | u | n | n | n | n | n
CCOc1cc(CNCCSc2nnnn2C)cc(Br)c1OCc1ccc(F)cc1 | n | u | n | n | n | n | n
CCN(CC(=O)N1CCC(C)CC1)S(=O)(=O)c1ccc(C)cc1 | n | n | n | n | n | n | x
CCc1cccc(NC(=O)c2cc3c(s2)-c2ccccc2OC3)c1 | x | x | x | x | x | n | x
O=C(N/N=C/c1cccc(O)c1)c1ccc(COc2ccccc2Br)cc1 | n | n | u | n | n | n | x | Flu NS1 inh=u
Clc1ccc(-c2nc3cnccn3c2Nc2ccc3c(c2)OCO3)cc1 | n | n | n | n | n | n | x
CC(C)NS(=O)(=O)c1ccc(OCC(=O)Nc2cccc(F)c2)cc1 | n | n | u | n | n | n | x | Flu NS1 inh=n
COc1cc([N+](=O)[O-])cc(/C=N/NC(=O)C(C)Nc2cccc3ccccc23)c1O (stereo unspecified) | n | 10µM | n | n | n | n | u
Cc1ccc(CCN2CC(C(=O)NC3CCCC3)CC2=O)cc1 (stereo unspecified) | n | n | u | n | n | n | x | Flu NS1 inh=n
COc1ccc(-c2csc(NC(=O)CSC(C)C(=O)Nc3cc(C)on3)n2)cc1OC (stereo unspecified) | x | n | x | x | x | n | x
COCCC1CCCCN1C(=O)c1cc(COc2ccc(-n3cncn3)cc2)on1 (stereo unspecified) | n | u | n | n | n | n | n
CCOC(=O)N1CCN(S(=O)(=O)c2ccc(C(=O)NNc3nc4ccc(Cl)cc4s3)cc2)CC1 | n | 10µM | 7.94µM | n | n | n | + | Flu NS1 inh=n
SMILES | LmPK inhibitor | SARS PLpro yeast-1 | NS1 function inh | Shiga inhibitor | Cycloheximide cs | Tb PYK inh | SARS PLpro yeast-2 | others
Cc1ccc(NC(=O)CSc2ncccc2C(=O)Oc2cccc([N+](=O)[O-])c2)cc1Cl | n | u | n | 75.1 | n | n | n
COc1ccc(C/C(N)=N/OC(=O)c2cccs2)cc1 | n | n | x | n | n | n | x
O=C(CP(=O)(c1ccccc1)c1ccccc1)N/N=C/c1cc(Br)cc(Br)c1O | n | 2.51µM | n | n | n | n | +
Cc1cccc2sc(NNC(=O)c3ccc(S(=O)(=O)N4CCc5ccccc5C4)cc3)nc12 | n | 10µM | 12.6µM | n | n | u | + | Flu NS1 inh=u
O=c1cc(CO)occ1OCc1ccccc1 | n | n | n | n | n | n | x
Cc1[nH]c2ccccc2c1C(O)CN1CCN(c2cccc(C(F)(F)F)c2)CC1 (stereo unspecified) | n | n | u | n | n | n | x | Flu NS1 inh=u
O=C(CN1C(=O)NC2(CCCC2)C1=O)N1CCN(S(=O)(=O)c2cccc(F)c2)CC1 | n | x | n | n | n | n | n
COc1ccc(NC(=O)c2cc(-c3ccc(O)cc3)on2)cc1OC | x | x | n | x | x | x | x
Cc1c(C(=O)NNC(=O)c2cccnc2)cccc1[N+](=O)[O-] | x | n | x | x | x | n | x
CCOC(=O)C1=C(COC(=O)/C=C/c2ccco2)NC(=O)NC1C (stereo unspecified) | x | u | x | x | x | n | n
COc1cccc(/C=N/NC(=O)c2nc(-c3ccccc3)cc(-c3ccccc3)n2)c1O | n | 11.2µM | u | n | 14.9 | n | +
O=C(Nc1ccccc1N1CCN(c2ccc(F)cc2)CC1)c1ccccc1 | n | n | u | n | n | n | x | Flu NS1 inh=n
COc1cccc(C(NC(C)=O)c2ccc3cccnc3c2O)c1 (stereo unspecified) | n | 3.2µM | n | n | n | u | n
Oc1c(C(Nc2cccc(C(F)(F)F)c2)c2cccnc2)ccc2cccnc12 (stereo unspecified) | n | u | n | n | n | n | n
CCc1nnc(NC(=O)c2cnccn2)s1 | n | u | n | n | n | n | n
CCOC(=O)N1CCN(S(=O)(=O)c2ccc(C(=O)NNc3nc4c(C)cccc4s3)cc2)CC1 | n | 7.94µM | 10µM | n | n | u | + | Flu NS1 inh=u
CC(OC(=O)CNC(=O)c1ccccc1)C(=O)Nc1ccc(S(=O)(=O)N2CCOCC2)cc1 (stereo unspecified) | x | u | x | x | x | n | n
CN(C)S(=O)(=O)c1ccc(C(=O)NCc2ccc3[nH]c4c(c3c2)CCCC4)cc1 | n | 3.55µM | 15.8µM | n | n | n | + | Flu NS1 inh=n
O=C1NCCCC1C(=O)N/N=C/c1ccccc1 (stereo unspecified) | n | u | n | n | n | n | n
O=C(CCl)Nc1ccc(Oc2cnc3ccccc3n2)cc1 | n | 10µM | u | n | 30 | n | +
CC(=O)N/C(=C\c1cccc([N+](=O)[O-])c1)C(=O)NC1CCCCC1 | n | u | 11.2µM | 61.1 | 48.8 | n | n | Flu NS1 inh=n
Cc1sc2nc(CN(C(=O)NC3CCCCC3)C3CCCC3)[nH]c(=O)c2c1C | n | 3.55µM | n | n | n | n | u
CC1CCCC(C)N1C(=O)COC(=O)CSc1ccc(C(N)=O)cc1[N+](=O)[O-] (stereo unspecified) | x | n | x | x | x | n | x
O=C(N/N=C\c1c(O)ccc2ccccc12)c1ccc(Cn2cccn2)o1 | n | u | u | n | n | n | n | Flu NS1 inh=n
COc1cc(C(=O)N/N=C/c2ccc(OC(=O)c3ccccc3Cl)c(OC)c2)ccc1O | n | n | n | n | n | n | x
